In the library only some 1.4% were active in any assay of this set; here they are far more common.
MsrA act: activates bovine MsrA enzyme; purified bovine MsrA, absorbance read-out; activation, % at 10.6 µM; actives 0.3% (n = 360,000); AID 602163; in the data active means activation above about 7.5%;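 further: 0% = vehicle and 100% = reference activator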
14-3-3 Bad inh: disrupts binding of bovine 14-3-3 zeta to phospho-Bad peptide; TR-FRET 14-3-3zeta/Dy647-pBad peptide displacement, 1 h; inhibition, % at 21.7 µM; actives 0.71% (n = 220,000); AID 781;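 active means inhibition above about 70%, limit read from the data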;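 further: 0% = full 14-3-3 plus peptide FRET controls and 100% = background without 14-3-3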
Target sequence (P63103 whole entry, looked up): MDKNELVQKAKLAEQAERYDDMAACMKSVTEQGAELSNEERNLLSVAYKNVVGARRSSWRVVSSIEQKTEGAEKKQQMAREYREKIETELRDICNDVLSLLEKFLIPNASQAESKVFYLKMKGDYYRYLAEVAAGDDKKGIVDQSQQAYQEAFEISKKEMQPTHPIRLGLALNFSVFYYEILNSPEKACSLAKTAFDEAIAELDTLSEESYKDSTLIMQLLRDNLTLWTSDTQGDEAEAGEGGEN
MsrA inh: inhibitors of bovine MsrA; inhibition, % at 15.5 µM; actives 0.75% (n = 360,000); AID 651718; purified bovine MsrA, absorbance read-out; in the data active means inhibition above about 4.5%;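 further: 0% = vehicle wells with enzyme and 100% = reference inhibitor wells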
pCIP destab: p/CIP protein destabilization. Q05BA5. F442A p/CIP-EGFP cells, EGFP fluorescence, 16 h. decrease of EGFP signal, % at 10 µM. actives 0.01% (n = 290,000);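 active means EGFP signal decrease of at least 30% at 10 µM or well 3 SD below plate mean, unless failing retest; inactive means the rest, including hits failing retest or dose response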
Starred values were filed as active, the others as inactive; nt = not tested or not shown; [ ] = remark or other dose.

SMILES	MsrA act	14-3-3 Bad inh	MsrA inh	pCIP destab
CCCCNC(=O)CCSc1nc2nc(C)cc(C)n2n1	8.0*	-0.6	nt	1.2
Cc1c(CC(=O)NCC(=O)O)c(=O)oc2cc3c(cc12)CCC(C)(C)O3	-3.6	nt	4.6*	-3.2
Cc1cc(=O)[nH]c(SCC(=O)Nc2c(C)n(C)n(-c3ccccc3)c2=O)n1	-2.1	nt	-0.3	nt
COc1ccc(NC(=S)NCc2cccs2)cc1	-0.3	-7.4	-0.3	-19.4
COc1ccc(OC)c(CNc2ccc(F)c(Cl)c2)c1	-3.3	79.4*	-0.6	0.0
CC(=O)C1=C(O)C(=O)N(c2cccnc2)C1c1ccc(Cl)cc1 (stereo not drawn)	0.1	82.7*	2.6	-10.3
Nc1[nH]c(C(=O)c2ccccc2)c(-c2ccc(Cl)c(F)c2)c1C(=O)c1c[nH]c2ccccc12	nt	nt	0.2	nt
COc1cc2c(c(OC)c1OC)C1(CCCCC1)CC2NC(=O)c1ccncc1 (stereo not drawn)	nt	nt	2.6	nt
Cc1ccc(-c2nc3ncccc3o2)cc1N	-4.4	nt	1.1	12.7
COc1cccc(-c2ncn(CCc3ccccc3OC)c2CC(C)C)c1	nt	nt	0.2	nt
CC1=CC(=O)C=C(C)C1=NOc1ccc([N+](=O)[O-])cc1	-3.1	74.5*	-0.4	-7.4
C=CCC1(O)CC(c2ccco2)NC(c2ccco2)C1CCC (stereo not drawn)	1.3	79.4*	0.1	-5.2
COc1ccc(C(N)CCc2ccc(C)o2)cc1 (stereo not drawn)	0.3	87.9*[fluorescence artefact?]	-0.3	-18.5
Cc1ccc(NC(=O)COC(=O)c2ccc([N+](=O)[O-])s2)c(C)c1	5.2	12.2	2.5	-4.9
Cc1c(/C(O)=C2\C(=O)C(=O)N(CCN(C)C)C2c2ccccc2)cnn1-c1ccccc1 (stereo not drawn)	-4.6	-3.7	0.1	-9.4
COc1cccc(Nc2nc(-c3cccc(N4C(=O)c5ccccc5C4=O)c3)cs2)c1	-7.7	84.1*	0.2	-81.8
O=C(N/N=C/c1c[nH]c2ccccc12)C1COc2ccccc2O1 (stereo not drawn)	-3.5	82.0*[fluorescence artefact?]	0.4	5.9
CCOC(=O)C1CCCN(Cc2ccc3c(c2)OCO3)C1 (stereo not drawn)	-6.1	75.1*	-0.3	-14.4
COCCn1nnnc1C(c1ccccc1)N1CCN(C)CC1 (stereo not drawn)	0.0	72.4*	0.8	-2.2
COc1ccccc1N=Nc1c(C)n[nH]c1C	-2.5	nt	4.6*	-4.2
COc1ccc2oc(=O)c(C(=O)NCc3ccc4c(c3)OCO4)cc2c1	-2.8	-2.4	0.5	-13.7
CC(C)(C)S(=O)(=O)/C(C#N)=N/Nc1ccc(C#N)cc1	-4.2	2.4	4.4	16.3
C/C=C/c1ccc(OCCCCn2cncn2)c(OC)c1	-9.5	75.4*	-1.9	4.6
CC(=O)Oc1cc2cccc(OC(C)=O)c(=O)c2c(OC(C)=O)c1OC(C)=O	-4.3	74.8*	nt	-0.8
COc1cccc(C(=O)N[C@H](C(=O)N2CCC[C@H]2C(=O)NCCc2ccccc2Cl)c2ccccc2)c1	nt	nt	-1.0	nt
SMILES	MsrA act	14-3-3 Bad inh	MsrA inh	pCIP destab
CC(C)n1cnc2cc(NCc3ccco3)ccc21	-2.5	70.4*	nt	-16.6
COc1cc2cccc(OC)c(=O)c2c(O)c1OC	-4.3	-14.4	2.2	-4.7
O=C(Cn1c2ccc(F)cc2c2nc3n(c(=O)c21)CCS3)Nc1ccccc1F	nt	26.1	nt	-2.3
CC(C)c1ccc2[nH]c3c(c2c1)CCC/C3=N\NC(=O)c1ccncc1	-4.4	-12.7	1.4	9.4
CC(/C=N/NC(=O)c1ccncc1)=C\c1ccccc1	-8.1	-3.2	5.2*	7.6
O=C(c1c[nH]c2ccc(S(=O)(=O)N3CCOCC3)cc2c1=O)N1CCCC1	-0.1	-1.8	1.3	-2.5
Cc1onc(-c2ccccc2)c1C(=O)N1CCN(C(=O)C(=O)c2cccc(C(F)(F)F)c2)CC1	nt	nt	-0.6	nt
CN1CCN(CC(=O)NC2CCCCC2)CC1	-3.2	71.0*	-1.4	6.4
CCOC(=O)c1c(NC(=O)c2cc(-c3ccc(Cl)s3)nc3ccccc23)sc(C(N)=O)c1C	-4.5	71.8*[fluorescence artefact?]	0.0	-1.6
COc1ccc(C2=Nn3c(nnc3-c3ccccc3OC)SC2)cc1OC1CCOC1 (stereo not drawn)	-1.8	nt	4.6*	nt
CCCC(c1nnnn1CCOC)N1CCN(Cc2ccccc2)CC1 (stereo not drawn)	-13.7	43.8	0.3	-1.7

Screening results deposited in PubChem by several laboratories.
